Experiment [1] in a line: A CellTox Green Cytotoxicity Assay to monitor cytotoxicity in HEK293 cells - 32 hour (AID 1224881). Note: nearly all actives have a fitted effect of over 40% in size. In short, it runs like this: (§1)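 HEK293 cells, 600/well, were preincubated 5 hours and then exposed to compounds at 37 C for up to 40 hours. A cell-impermeant cyanine dye staining dead-cell DNA was read by fluorescence at 0, 8, 16, 24, 32 and 40 h time points.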
The nature of experiment [2]: A CellTox Green Cytotoxicity Assay to monitor cytotoxicity in HepG2 cells - 32 hour (AID 1224883). Note: nearly all actives have a fitted effect of over 50% in size. Put shortly: (§2)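 HepG2 cells, 600/well, preincubated 5 h with CellTox Green dye, then exposed to Tox21 compounds in DMSO at 37 C for up to 40 h. Dead-cell DNA fluorescence read at the indicated time point.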
Experiment [3] is described as follows: qHTS RealTime-Glo MT Cell Viability Assay in HepG2 cells - 16 hour (AID 1224885). Note: nearly all actives have a fitted effect of over 50% in size. Put shortly: (§3)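 HepG2 cells were seeded at 600 cells/well together with NanoLuc luciferase and a cell-permeant prosubstrate, preincubated 5 h at 37 C/5% CO2, then pin-dosed with compounds in DMSO. Nonlytic luminescence from viable cells was read at each time point.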
A short description of experiment [4]: qHTS RealTime-Glo MT Cell Viability Assay in HEK293 cells - 24 hour (AID 1224886). Note: top concentration of the series differs between compounds; nearly all actives have a fitted effect of over 50% in size. Put shortly: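 HEK293 cells were seeded at 600 cells/well together with NanoLuc luciferase and cell-permeant prosubstrate, preincubated 5 h at 37 C/5% CO2, then given compound in DMSO by pintool. Luminescence from viable-cell prosubstrate reduction was read repeatedly over 40 h.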

Experiment [5] in a line: qHTS RealTime-Glo MT Cell Viability Assay in HEK293 cells - 8 hour (AID 1224887). Note: top concentration of the series differs between compounds; nearly all actives have a fitted effect of over 50% in size. Put shortly:
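600 cells/well were plated with the nonlytic NanoLuc/prosubstrate reagent, pre-incubated 5 h, then given 23 nL of compound in DMSO. Incubation at 37 C for 40 h, with luminescence from viable-cell-reduced substrate read repeatedly from 0 h.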

The nature of experiment [6]: A CellTox Green Cytotoxicity Assay to monitor cytotoxicity in HEK293 cells - 16 hour (AID 1224888). Note: nearly all actives have a fitted effect of over 35% in size. Note: potency is the fitted concentration of half-maximal effect. Put shortly: as §1
Experiment [7] in a line: qHTS RealTime-Glo MT Cell Viability Assay in HepG2 cells - 0 hour (AID 1224889). Note: nearly all actives have a fitted effect of over 50% in size. Put shortly:
as §3

The nature of experiment [8]: A CellTox Green Cytotoxicity Assay to monitor cytotoxicity in HepG2 cells - 8 hour (AID 1224890). Note: nearly all actives have a fitted effect of over 45% in size. Put shortly: as §2
Experiment [9] is described as follows: qHTS assay to identify small molecule antagonists of the estrogen receptor alpha (ER-alpha) signaling pathway using the BG1 cell line in the presence of 0.1 nM 17-beta-estradiol - cell viability counter screen (AID 1259241). Note: nearly all actives have a fitted effect of over 40% in size. Put shortly:
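Cells were plated and left 24 hr, compounds in DMSO were pinned in, 17beta-estradiol was added to 0.1 nM final, and after 22 hr CellTiter-Fluor reagent was added for 30 min before fluorescence was read.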

The nature of experiment [10]: qHTS assay to identify small molecule antagonists of the androgen receptor (AR) signaling pathway using the MDA cell line in the presence of 0.5 nM R1881 - cell viability counter screen (AID 1259242). Note: nearly all actives have a fitted effect of over 45% in size. In short, it runs like this: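 MDA-kb2 cells (MMTV-luciferase, AR/GR responsive) were treated with compounds plus 0.5 nM R1881 (final) for 16 hr at 37C, 0% CO2. Viability was then read in the same wells as live-cell protease fluorescence (CellTiter-Fluor, 30 min).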

For experiment [11], the target named is Estrogen receptor (Homo sapiens) (UniProt P03372). Description: qHTS assay to identify small molecule antagonists of the estrogen receptor alpha (ER-alpha) signaling pathway using the BG1 cell line in the presence of 0.1 nM 17-beta-estradiol (AID 1259244). Note: nearly all actives have a fitted effect of over 50% in size. In short, it runs like this: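 VM7Luc4E2 cells (endogenous full-length ER-alpha, 4×ERE-luciferase), kept 5 days in phenol red-free, charcoal-stripped FBS medium; 4,000 cells/well. Compounds added with 0.1 nM (final) 17beta-estradiol, 22 hr at 37C; luminescence read with ONE-Glo after 30 min.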

Experiment [12] can be described thus: qHTS assay to identify small molecule HDAC inhibitors (AID 1259364). Note: top concentration of the series differs between compounds; nearly all actives have a fitted effect of over 45% in size. In short, it runs like this:
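Wild-type HCT-116 cells, plated overnight at 37 C, exposed to compounds 2 hr at 37 C; luminogenic HDAC-Glo substrate then added 30 min at room temperature. Luminescence reports relative endogenous class I/II HDAC activity.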

Experiment [13] can be described thus: qHTS assay to identify small molecule HDAC inhibitors - cell viability counter screen (AID 1259365). Put shortly:
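Counter screen in wild-type HCT-116 cells: compounds dissolved in DMSO are pin-transferred onto overnight-plated cells and left 2hr at 37C. ATP-based CellTiter-Glo luminescence then measures viable cells.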

Experiment [14] in a line: qHTS assay to identify small molecule agonists of the sonic hedgehog signaling (Shh) pathway - cell viability counter screen (AID 1259366). Note: nearly all actives have a fitted effect of over 50% in size. Note: potency is the fitted concentration of half-maximal effect. Put shortly:
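Cells are plated at 2,000 per well and left 4hr at 37C, 5% CO2 before compound addition. After 23hr of treatment, CellTiter-Fluor reagent is added for 1hr at 37C and fluorescence is measured.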

Experiment [15] in a line: qHTS assay to identify small molecule antagonists of the sonic hedgehog signaling (Shh) pathway - cell viability counter screen (AID 1259367). Note: nearly all actives have a fitted effect of over 55% in size. Put shortly: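 After a 4 hr settling period, 3T3 Gli1-Luc cells were treated with DMSO-dissolved chemicals and conditioned medium, kept 24 hr at 37C in 5% CO2, and assayed for viability by CellTiter-Fluor fluorescence following 1 hr reagent incubation.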

Experiment [16] in a line: qHTS assay to identify small molecule agonists of the sonic hedgehog signaling (Shh) pathway (AID 1259368; calls by dose curve;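 note: NIH/3T3-derived 3T3Gli1-Luc cells carrying a stable Gli1-driven firefly luciferase reporter; series mostly up to about 92 µM; nearly all actives have a fitted effect of over 15% in size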). Put shortly:
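NIH/3T3-derived 3T3Gli1-Luc cells with stably integrated Gli1-driven firefly luciferase, 2,000 cells/well, compounds added after 4 hr. Incubated 24 hr at 37C, 5% CO2; luminescence read after 30 min with luciferase reagent at room temperature.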

Experiment [17] in a line: A CellTox Green Cytotoxicity Assay to monitor cytotoxicity in HEK293 cells - 8 hour (AID 1224884). Note: nearly all actives have a fitted effect of over 35% in size. In short, it runs like this: as §1
A short description of experiment [18]: qHTS assay to identify small molecule phospholipidosis (PLD) inducers (AID 1259344; active = well fitted curve in the direction sought with a large enough effect; an effect the other way counts as inactive or inconclusive). Put shortly:
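HepG2 cells grown on collagen I take up LipidTOX Red while exposed to compound for 24 h; after fixation they are imaged at 20x and pit metrics are extracted.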

Experiment [19] can be described thus: A CellTox Green Cytotoxicity Assay to monitor cytotoxicity in HepG2 cells - 0 hour (AID 1224882). Note: nearly all actives have a fitted effect of over 35% in size. In short, it runs like this: as §2

The record followed here is PubChem BioAssay (Tox21).

Inconclusive results are not listed. Active and inactive are the calls of the source. Unless noted, calls come from the whole dose curve; as a rule, active = well fitted curve in the direction sought with a large enough effect in the repeat runs; inconclusive = weak or mixed curves; inactive = no such curve, though single readings can be large; an effect the other way counts as inactive or inconclusive.

Estrogen receptor (Homo sapiens), sequence (P03372 whole entry, looked up): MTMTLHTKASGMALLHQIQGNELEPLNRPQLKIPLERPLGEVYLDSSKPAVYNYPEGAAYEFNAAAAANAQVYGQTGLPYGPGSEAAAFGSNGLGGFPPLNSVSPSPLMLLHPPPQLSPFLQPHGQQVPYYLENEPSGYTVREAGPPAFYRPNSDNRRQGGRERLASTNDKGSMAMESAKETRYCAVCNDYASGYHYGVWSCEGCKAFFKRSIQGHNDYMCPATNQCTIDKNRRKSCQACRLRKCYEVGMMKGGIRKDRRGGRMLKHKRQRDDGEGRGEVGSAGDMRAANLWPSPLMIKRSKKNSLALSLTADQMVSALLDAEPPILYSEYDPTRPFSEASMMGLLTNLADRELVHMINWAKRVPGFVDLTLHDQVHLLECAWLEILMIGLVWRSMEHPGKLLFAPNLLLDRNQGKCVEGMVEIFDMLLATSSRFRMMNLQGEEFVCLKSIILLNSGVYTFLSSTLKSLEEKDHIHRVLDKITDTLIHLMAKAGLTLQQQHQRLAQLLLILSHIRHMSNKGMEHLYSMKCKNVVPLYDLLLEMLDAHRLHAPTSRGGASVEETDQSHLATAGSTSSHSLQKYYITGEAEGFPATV

As to `CC(=O)N(CC(=O)N(C)C)c1ccccc1`, the Potency entry in experiment [1], in [2], in [3], in experiment [4], in experiment [5] and in experiment [6] was “inactive” in each case. In addition, the Potency entry in [7], in experiment [8], in experiment [9], in experiment [10], in experiment [11] and in experiment [12] was “inactive” each time. For the same compound, the Potency entry in experiment [14] and in experiment [15] was “inactive” each time. Moreover, the compound was called inactive in experiment [13] and in [16].
As for `CNCC[C@@H](Oc1ccccc1C)c1ccccc1`, the Potency entry in experiment [1], in experiment [2], in experiment [17], in experiment [3], in experiment [4] and in experiment [6] was “inactive” in each case. Besides, the Potency result in experiment [8], in [9], in [10], in experiment [11], in experiment [18] and in [12] was “inactive” each time. Further, the Potency result in experiment [14] was “inactive”. For the same compound, the outcome in [13] and in experiment [16] was inactive.
With `O=S1(=O)c2cccc3cccc(c23)N1CCCN1CCN(c2ccc(F)cc2)CC1`, the Potency result in [1], in experiment [3], in experiment [4], in experiment [5], in [6] and in [7] was “inactive” each time. For the same compound, the Potency result in experiment [9], in experiment [10], in [18], in [14] and in experiment [15] was “inactive” in each case. In addition, the outcome in [13] and in experiment [16] was inactive.
On to `CN1CCN(C2=Nc3cc(Cl)ccc3Nc3ccccc32)CC1`, for which the Potency entry in experiment [1], in experiment [17], in [5], in experiment [7], in [8] and in experiment [9] was “inactive” each time. Moreover, the Potency result in experiment [10] is “inactive”. Besides, the Potency in experiment [6] is 4.25 µM (active); in [14] it was 13.3 µM (active). In [16], the compound was classed as inactive.
Turning to `Cc1cc(NC(=O)C(=O)O)cc(C)c1Oc1ccc(O)c2c1CCC2`, the Potency result in [19], in experiment [2], in experiment [17], in experiment [3], in [4] and in experiment [5] was “inactive” in each case. Moreover, the Potency entry in [6], in [9], in experiment [10], in experiment [11], in experiment [12] and in experiment [14] was “inactive” in each case. Further, the Potency result in experiment [15] was “inactive”. The compound was called inactive in experiment [13] and in experiment [16].
For `CC1(C)CCC(C)(C)c2cc(NC(=O)c3ccc(C(=O)O)cc3)ccc21`, the Potency entry in [1], in [2], in experiment [17], in experiment [3], in experiment [7] and in experiment [8] was “inactive” throughout. Further, the Potency result in experiment [9], in [10], in experiment [18], in [12] and in experiment [15] was “inactive” in each case. Also, the compound was classed as inactive in [13] and in experiment [16].
In the case of `CC(C)=CCCC(C)CC=O` (centres undefined), the Potency result in [19], in experiment [2], in [17], in [3], in [4] and in experiment [5] was “inactive” each time. In addition, the Potency entry in experiment [6], in experiment [7], in [9], in [10], in experiment [12] and in [14] was “inactive” in each case. In addition, the Potency entry in experiment [15] is “inactive”. The result in experiment [13] and in experiment [16] was inactive.
On to `Nc1cnn([C@@H]2O[C@H](CO)[C@@H](O)[C@H]2O)c(=O)n1`, for which the Potency entry in experiment [1], in [2], in [17], in [3], in [4] and in experiment [7] was “inactive” throughout. Also, the Potency entry in [9], in experiment [10], in experiment [11], in [12], in experiment [14] and in [15] was “inactive” throughout. Also, the compound was called inactive in experiment [13] and in experiment [16].
As for `Nc1nc(N)c2nc(CNc3ccc(C(=O)N[C@@H](CCC(=O)O)C(=O)O)cc3)cnc2n1`, the Potency result in experiment [19], in experiment [2], in [17], in experiment [3], in experiment [4] and in experiment [5] was “inactive” in each case. In addition, the Potency result in experiment [6], in [7], in experiment [8], in experiment [9], in experiment [10] and in experiment [11] was “inactive” throughout. Moreover, the Potency entry in experiment [18], in [12] and in experiment [15] was “inactive” in each case. Besides, the outcome in [13] and in experiment [16] was inactive.
For `CCCCOC(=O)c1ccccc1C(=O)OCC(CC)CCCC` (centres undefined), the Potency result in [19], in experiment [2], in [17], in experiment [3], in experiment [4] and in [6] was “inactive” each time. The Potency result in experiment [7], in [8], in experiment [9], in experiment [10], in [11] and in experiment [12] was “inactive” in each case. Moreover, the Potency entry in experiment [14] and in experiment [15] was “inactive” in each case. The result in [13] and in experiment [16] was inactive.
